Test results: paper PMC4336329 (PLoS ONE, 2015)
Among all 310,000 compounds or so, about 2,200 (0.71%) showed an effect of 50% or more. Effects have a minus sign here. What follows is part of a selection rich in strong results, with near analogues and random picks from the rest.

target: human ether-à-go-go-related gene (hERG) potassium channel (human, UniProt Q12809); assay: primary screen, population patch clamp on CHO cells stably expressing hERG; higher = less effect of the substance
Sequence (Q12809 whole entry, looked up): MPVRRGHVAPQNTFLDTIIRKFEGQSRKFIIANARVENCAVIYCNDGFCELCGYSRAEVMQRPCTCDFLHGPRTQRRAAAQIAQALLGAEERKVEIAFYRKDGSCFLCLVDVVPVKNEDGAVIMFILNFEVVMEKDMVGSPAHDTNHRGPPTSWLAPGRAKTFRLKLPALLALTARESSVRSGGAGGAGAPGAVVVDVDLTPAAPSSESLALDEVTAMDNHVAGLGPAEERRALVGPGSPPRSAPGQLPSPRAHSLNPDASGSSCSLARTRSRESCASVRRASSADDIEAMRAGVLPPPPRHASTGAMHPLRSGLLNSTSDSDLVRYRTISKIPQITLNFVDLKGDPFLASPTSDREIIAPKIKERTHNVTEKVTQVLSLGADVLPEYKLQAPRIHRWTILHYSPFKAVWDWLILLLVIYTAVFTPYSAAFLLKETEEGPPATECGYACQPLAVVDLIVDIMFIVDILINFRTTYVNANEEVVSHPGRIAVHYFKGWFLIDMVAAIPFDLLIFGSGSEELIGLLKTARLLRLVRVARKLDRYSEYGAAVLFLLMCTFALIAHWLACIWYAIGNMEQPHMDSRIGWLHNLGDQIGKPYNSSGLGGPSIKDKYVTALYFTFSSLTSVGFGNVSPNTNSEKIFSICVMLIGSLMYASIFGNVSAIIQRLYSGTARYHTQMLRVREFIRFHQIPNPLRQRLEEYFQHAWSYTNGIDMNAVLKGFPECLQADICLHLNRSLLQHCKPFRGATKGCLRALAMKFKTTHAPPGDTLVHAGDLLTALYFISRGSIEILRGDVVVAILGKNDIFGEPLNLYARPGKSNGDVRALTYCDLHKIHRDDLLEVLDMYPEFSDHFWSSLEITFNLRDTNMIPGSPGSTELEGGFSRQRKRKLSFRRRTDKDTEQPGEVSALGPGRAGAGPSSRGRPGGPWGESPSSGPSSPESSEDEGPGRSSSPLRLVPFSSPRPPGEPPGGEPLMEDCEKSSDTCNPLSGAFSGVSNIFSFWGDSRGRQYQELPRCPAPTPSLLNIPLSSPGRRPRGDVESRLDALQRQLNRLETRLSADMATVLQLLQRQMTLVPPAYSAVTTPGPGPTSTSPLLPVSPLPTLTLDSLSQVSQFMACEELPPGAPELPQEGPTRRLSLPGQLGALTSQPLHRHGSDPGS

Row | SMILES | hERG current change (%, negative = inhibition) at 1uM [%]
1 | CCOCCCN(C)C1CCN(C(=O)c2oc3ccccc3c2NC(=O)COc2ccc(F)cc2)CC1 | -85.9
2 | COc1cccc(CC2(CO)CCCN(Cc3cn[nH]c3-c3ccccc3)C2)c1 (stereo not shown) | -6.05
3 | O=C(CSc1nnnn1-c1ccccc1)NCC1(N2CCCCC2)CCCCC1 | -23.9
4 | CC(=O)c1ccc2c(c1)OCCOCCOCCO2 | 12.3
5 | CCOC(=O)C1(CCCc2ccccc2)CCN(CCCn2cccn2)CC1 | -84.6
6 | Cl.OC(COc1ccc(Br)cc1)CN1CCCC1 (stereo not shown) | 5.23
7 | Cc1nc(C(=O)Nc2cc(Cl)ccc2Cl)nn1-c1cc(OC(C)C)c(Cl)cc1Cl | -0.146
8 | c1ccc(CSc2nnc(-c3ccco3)n2Cc2ccccc2)cc1 | -6.43
9 | CCCCCCOC(=O)C[N+](C)(C)CCOC1CC2CCC1(C)C2(C)C.[Cl-] (stereo not shown) | -69
10 | CC1(C)CC(=O)c2cc(OCC(=O)NCCCN3CCN(c4ccccc4F)CC3)ccc2O1 | -26
11 | Cc1ccc(C2=CC(=O)C[C@H](c3ccc(F)cc3)C2)cc1 | 14.5
12 | Cc1ccc(-n2c(N)c(C#N)c(-c3ccc(Cl)cc3)c(C#N)c2=O)cc1 | 10.8
13 | CC1C(=O)C(C)C(c2ccc([N+](=O)[O-])cc2)NC1c1ccc([N+](=O)[O-])cc1 (stereo not shown) | -4.32
14 | O=C(Nc1ccccn1)c1cc2ccccc2o1 | 9.79
15 | COc1ccc(NC(=O)NCCN2CCN(c3cc(OC)ccc3OC)CC2)cc1 | 13.5
16 | Cc1ccc(S(=O)(=O)Nc2ccc(-c3ccc4nncn4n3)cc2)cc1 | 24.9
17 | Cc1cc([N+](=O)[O-])ccc1NC(=O)CN1CCN(Cc2ccccc2)CC1 | -73.7
18 | COc1ccc(-c2cc3ccc(OCC(=O)NCC4CCC(C(=O)O)CC4)cc3oc2=O)cc1 (stereo not shown) | 5.49
19 | O=C(c1cc(-c2ccccc2)on1)N1CCCc2ccccc21 | 8.2
20 | CCCn1c(N)c(C(=O)CSc2nnc3n2CCCCC3)c(=O)[nH]c1=O | 4.02
21 | CCN1/C(=C/c2ccc3ccccc3[n+]2CC)C=Cc2ccccc21.[Cl-] | -89.5
22 | COc1ccc(N(C(=O)c2ccc(Cl)cc2)C2=CC3CCC(C2)N3C)cc1.Cl (stereo not shown) | -76.1
23 | Nc1nc(Br)c2ccccc2c1-c1ccccc1 | 9.58
24 | N#Cc1cc([N+](=O)[O-])ccc1N1CCCC1 | -12.3
25 | NC(=O)C1CCN(CC(=O)Nc2cc(S(=O)(=O)N3CCOCC3)ccc2N2CCCC2)CC1 | -1.18

Row | SMILES | hERG current change (%, negative = inhibition) at 1uM [%]
26 | Cc1ccc(NC(=O)CN2CCC(NC(=O)c3cccc(F)c3)CC2)cc1C | -13.4
27 | O=C(Nc1ccc2c(c1)OCCO2)C1CCN(C(=O)c2ccc([N+](=O)[O-])cc2)CC1 | -16.3
28 | C#CCSc1nc(N)c2c(n1)OC(N)=C(C#N)C2c1cccnc1 (stereo not shown) | 4.59
29 | COc1ccc(NC(=O)c2cc([N+](=O)[O-])ccc2N2CCN(C)CC2)cc1 | -15.5
30 | O=S(=O)(Nc1cc(F)ccc1F)c1cccc2nsnc12 | 14.5
31 | COc1ccc2c3c(c(=O)oc2c1OCC(=O)O)CCCC3 | 23.8
32 | CC1(c2ccc3ccccc3c2)NC(=O)N(CC(=O)Nc2ncccc2O)C1=O (stereo not shown) | 14.4
33 | Cc1nnsc1C(=O)N1CCCC(C(=O)c2ccc(C(F)(F)F)cc2)C1 (stereo not shown) | 3.88
34 | Cl.OC(c1ccccc1)(c1ccccc1)C1CN2CCC1CC2 (stereo not shown) | -1.7
35 | Cc1ccccc1CN1CCC(n2nccc2NC(=O)CCCc2ccccc2)CC1 | 7.05
36 | COc1ccc(CNC2CCN(Cc3ccccc3)CC2)cc1 | -3.31
37 | CCC1Oc2nc(SC)nnc2-c2ccccc2N1C(=O)c1ccccc1 (stereo not shown) | 11.8
38 | CCOc1ccc(N2CC(C(=O)Nc3ccc(S(=O)(=O)N4CCCC4)cc3)CC2=O)cc1 (stereo not shown) | 6.22
39 | O=[N+]([O-])/C=C/c1c(OCc2ccccc2)ccc2ccccc12 | -3.83
40 | O=C(Nc1ccc(-c2csc(Nc3ccccc3)n2)cc1)c1cc([N+](=O)[O-])cc(C(F)(F)F)c1 | 4.72
41 | CCCCCCCN1C2=NCCN2c2ccccc21.Cl | -60.7
42 | Cc1ccc(-c2csc(NC(=O)C3CSC4(C)CCC(=O)N34)n2)cc1 (stereo not shown) | 11.6
43 | COC(=O)c1cc(Cl)cc(Cl)c1OS(=O)(=O)N(C)C | 1.43
44 | NC(=O)C1(c2ccccc2)CCC(=O)N1c1ccccc1 (stereo not shown) | 14.8
45 | CC(NC(=O)COC(=O)/C=C/c1ccco1)c1ccccc1 (stereo not shown) | 8.61
46 | Cn1ncc2nnn(-c3ccccc3)c(=O)c21 | -0.008
47 | COC(=O)c1cc(S(=O)(=O)NCC2CCN(Cc3cccc(F)c3)CC2)c[nH]1 | 2.87
48 | O=C(c1cc2c(ccc3ccccc32)o1)N1CCCCC1 | 14.4
49 | Cc1cc(=O)c(C(=O)O)nn1-c1ccccc1 | 8.46
50 | Cc1ccccc1OCC(O)CN1CCC(C)CC1.Cl (stereo not shown) | -6.73

Row | SMILES | hERG current change (%, negative = inhibition) at 1uM [%]
51 | CCCCCCN1C=CC=C/C1=C\C=C(C#N)C#N | -69.9
52 | COC(=O)c1sc(S(=O)(=O)NC(C)C(=O)O)c(C(=O)OC)c1C (stereo not shown) | -4.83
53 | C=CCOc1ccccc1/C=N/NC(=O)Cc1ccccc1 | 14.3
54 | c1ccc(-c2noc(-c3cccs3)n2)nc1 | 7.74
55 | CCN1CCN(c2ccc(S(=O)(=O)N3CCCCC3)cc2NC(=O)c2ccc(OC(F)F)cc2)CC1 | -56.4
56 | Cc1[nH]n(-c2ccc([N+](=O)[O-])cc2)c(=O)c1C=NCCc1ccc(S(N)(=O)=O)cc1 | 13.6
57 | CC(C)NC(=O)C1CCN(C2CCN(C(=O)c3cc4c(s3)CCCCC4)CC2)CC1 | 6.33
58 | OC(COc1ccccc1)Cn1c2ccccc2c2ccccc21 (stereo not shown) | 8.25
59 | COc1ccccc1N1CCN(Cc2ccccc2)CC1.O=C(O)C(=O)O | 6.85
60 | CN(C)CCCOC(=O)c1ccc(Cl)cc1Cl.Cl | -7.49
61 | CCN1CCC(N2CCN(c3ccc(F)cc3)CC2)CC1 | 10.6
62 | COCCCNC(=O)c1ccc(OC)c(OC2CCN(C(C)C)CC2)c1 | 14.6
63 | COc1ccccc1OCc1ccc(C(=O)NN)cc1 | 5.11
64 | C[C@@H]1CC=C[C@H]2[C@H]1C(=O)N(Cc1ccccc1)[C@H]2c1ccc(-c2ccoc2)cc1F | 17.9
65 | C/C(=N\NC(=O)CN1CCN(S(=O)(=O)c2ccc(C)cc2)CC1)c1ccncc1 | -77.6
66 | CC(=O)c1ccc(N2CCN(c3ccccc3O)CC2)c([N+](=O)[O-])c1 | 12.9
67 | N=c1c(C(=O)NCc2ccc(F)cc2)cc2c(=O)n3ccccc3nc2n1CCCN1CCOCC1 | -91.8
68 | N=c1c(C(=O)NCc2ccc(F)cc2)cc2c(=O)n3ccccc3nc2n1Cc1cccnc1 | -80.3
69 | C=CCn1c(=O)c(C(=O)Nc2ccc(C)cc2)c(O)c2ccccc21 | 15.6
70 | CCOC(=O)c1cnc(N2CCN(C(=O)OCC)CC2)[nH]c1=O | 13.9
71 | O=C(Cn1cncc1-c1ccc([N+](=O)[O-])cc1)Nc1ccccc1F | -0.387
72 | COc1ccc(F)cc1C(=O)C1CCCN(Cc2c[nH]c3ccccc23)C1 (stereo not shown) | -18.6
73 | CN1CCCN(Cc2nc(-c3cccc(C(F)(F)F)c3)no2)CC1 | -15.4
74 | O=C(COC(=O)c1ccc2ccccc2n1)c1ccc(F)cc1 | -5.55
75 | CC1=C(C(=O)Nc2cccc(C(=O)NCc3ccc(F)cc3)c2)SCCO1 | 15.3

Row | SMILES | hERG current change (%, negative = inhibition) at 1uM [%]
76 | COc1ccc(F)cc1C(=O)C1CCCN(C(=O)C2=C(C)OCCO2)C1 (stereo not shown) | 14.5
77 | COc1ccc(C(=O)Nc2ccnn2C2CCN(Cc3ccc4nonc4c3)CC2)cc1 | -0.334
78 | Cc1ccc(-c2ccnc3c(Cl)c(C)nn23)cc1 | 13.3
79 | Cc1ccccc1Nc1nc(-c2sc(NC(=O)c3ccccc3)nc2C)cs1 | 7.9
80 | COC(CNC(=O)c1ccc2c(c1)ncn2-c1ccc(F)c(F)c1)OC | -5.49
81 | Cc1nc(NCCc2ccc(S(N)(=O)=O)cc2)c2c3c(sc2n1)CCC3 | 11.8
82 | Cc1nn(C(C)C(=O)Nc2ccc(Cl)cn2)c(C)c1[N+](=O)[O-] (stereo not shown) | 2.84
83 | CCOC(=O)C1(CCc2ccccc2)CCN(Cc2ccc(O)cc2)CC1 | -86.3
84 | Br.CCn1c(=N)n(CC(=O)c2ccc(OC)cc2)c2ccccc21 | -0.629
85 | CC(NC(=O)CCC(=O)N1CCCCCC1)c1ccccc1 (stereo not shown) | 16.8
86 | CCOC(=O)N1CCN(C(=O)Nc2ccc3nc(C)c(C)nc3c2)CC1 | 4.44
87 | COc1ccc(/C=C/CN2CCCC(CCC(=O)NCc3ccc(F)c(F)c3)C2)cc1 (stereo not shown) | -54.3
88 | O=C1c2ccccc2C(=O)c2c1cccc2N1CCCC1 | 8.54
89 | OCC1(CCCc2ccccc2)CCN(Cc2ccc(F)cc2)CC1 | -25.3
90 | COc1ccccc1CNn1c(-c2cccc(C)c2)nc2ccccc2c1=O | 5.72
91 | O=C(COc1ccc(Cl)cc1Cl)Nc1nc2n(n1)C(c1ccccc1)CC(=O)N2 (stereo not shown) | 1.52
92 | Cl.c1ccc(OCCN2C3=NCCN3c3ccccc32)cc1 | -51.5
93 | Cc1ccc2nc(NC(=O)C3CCCN(S(=O)(=O)c4cccnc4)C3)sc2c1 (stereo not shown) | 7.66
94 | Cc1cc(N2CCN(c3ccc(C(F)(F)F)cc3[N+](=O)[O-])CC2)c2ccccc2n1 | -64.2
95 | CN(C)C1(CNC(=O)c2ccc(NS(=O)(=O)c3ccc(Cl)c(Cl)c3)cc2)CCCCC1 | -50.9
96 | O=C(CN1CCN(C/C=C/c2ccccc2)CC1)NCc1ccccc1 | -53.6
97 | Cc1cc(C)nc(SCCC(=O)N(C)C)n1 | 11
